According to PubChem BioAssay (Tox21):
Results filed as inconclusive are left out. A structure can be active in one record and inactive in another. The source made the active and inactive calls. Unless noted, calls come from the whole dose curve.

Tests used:
[1] = Nuclear factor erythroid 2-related factor 2/antioxidant responsive element (Nrf2/ARE) small molecule agonists: qHTS cell viability counter screen in human keratinocytes (AID 1919968; active = well fitted curve in the direction sought with a large enough effect in the repeat runs; an effect the other way counts as inactive or inconclusive; note: nearly all actives have a fitted effect of over 55% in size)
How it was run: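 KeratinoSens cells (HaCaT keratinocytes stably carrying an ARE-luciferase reporter) were seeded at 1,500 cells/well and rested 5 h at 37 C/5% CO2. They were then exposed to compounds in DMSO for 23 h. Viability was read by CellTiter-Fluor fluorescence after 1 h.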

[2] = Nuclear factor erythroid 2-related factor 2/antioxidant responsive element (Nrf2/ARE) small molecule agonists: luciferase reporter gene qHTS assay in human keratinocytes (AID 1919969); note: nearly all actives have a fitted effect of over 35% in size; note: potency is the fitted concentration of half-maximal effect
[3] = biological target: Gonadotropin-releasing hormone receptor (Homo sapiens) (UniProt P30968); test: Human gonadotropin-releasing hormone receptor (GnRHR) small molecule agonists, calcium flux assay in GnRHR-HEK293 cells (AID 1920063); note: nearly all actives have a fitted effect of over 35% in size
How it was run: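 HEK293 cells stably expressing human GnRHR were plated 18 h at 37 °C, loaded with calcium dye 1 h at 37 °C, then given compound in agonist mode; fluorescence (Ex/Em 480/540) read kinetically for 3 min at 1 s intervals.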

[4] = biological target: KiSS-1 receptor (Homo sapiens) (UniProt Q969F8); test: Human kisspeptin (KISS1R) small molecule agonists, calcium flux assay in KISS1R-HEK293 cells (AID 1920064; active = well fitted curve in the direction sought with a large enough effect in the repeat runs; an effect the other way counts as inactive or inconclusive)
How it was run: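 HEK293 cells stably expressing human KISS1R were plated 18 h at 37 °C, loaded with calcium dye for 1 h at 37 °C, then given compound by pin tool. Fluorescence (Ex/Em 480/540) was read kinetically for 3 min.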

[5] = G protein-coupled receptor (GPCR) small molecule agonists, calcium flux assay: HEK293 wild type cell line counter screen (AID 1920065)
How it was run: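 Cells were plated and cultured 18 h at 37 C/5% CO2, then loaded with calcium dye for 1 h at 37 C. Compounds in DMSO were pin-transferred in agonist mode, and fluorescence (Ex/Em 480/540) was read kinetically for 3 min at 1 s intervals.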

[6] = p53 small molecule agonists, cell-based qHTS assay with human liver microsomes (AID 1963577);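 note: p53 response element beta-lactamase reporter cells with liver microsomes plus NADPH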
How it was run: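 In this qHTS, p53 response-element beta-lactamase cells receive test compound together with a microsome/NADPH activating system (0.5 mg/mL final each) and are incubated 16 h at 37 C before LiveBLAzer fluorescence detection.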

[7] = p53 small molecule agonists, cell-based qHTS assay with rat liver microsomes (AID 1963578)
How it was run: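 Agonist mode in p53RE-bla reporter cells, with compounds co-incubated 16 h at 37 C alongside 0.5 mg/mL rat liver microsomes and 0.5 mg/mL NADPH (final), followed by a 2 h LiveBLAzer detection step.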

[8] = p53 small molecule agonists, cell-based qHTS assay with human liver microsomes: qHTS cell viability counter screen (AID 1963579); note: nearly all actives have a fitted effect of over 45% in size
How it was run: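 Metabolically activated exposure: compounds, human liver microsomes and NADPH (0.5 mg/mL final apiece) were added to p53RE-bla cells seeded 5 h earlier, left 16 h at 37 C, and then assessed for viability by CellTiter-Glo luminescence.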

[9] = p53 small molecule agonists, cell-based qHTS assay with rat liver microsomes: qHTS cell viability counter screen (AID 1963580); note: nearly all actives have a fitted effect of over 45% in size
How it was run: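 p53RE-bla HCT-116 cells were exposed 16 h at 37 C to compounds with rat liver microsomes (0.5 mg/mL) and NADPH (0.5 mg/mL). Viability was measured in the same wells as ATP content by CellTiter-Glo luminescence.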

[10] = p53 small molecule agonists, cell-based qHTS assay: qHTS cell viability counter screen (AID 1963581); note: nearly all actives have a fitted effect of over 45% in size
How it was run: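 p53RE-bla HCT-116 cells were exposed to compounds for 16 h at 37 C; after the beta-lactamase FRET read in the same wells, CellTiter-Glo was added and luminescence (intracellular ATP) read after 30 min at room temperature.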

[11] = p53 small molecule agonists, cell-based qHTS assay (AID 1963582; active = well fitted activation curve with a large enough effect in the signal ratio in the repeat runs, not every such curve was filed as active; the % refers to the signal ratio; note: potency is the fitted concentration of half-maximal effect)
How it was run: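 p53RE-bla beta-lactamase reporter cells rested 5 h at 37 C/5% CO2, then received compounds in DMSO by pin transfer and were incubated 16 h at 37 C. LiveBLAzer B/G FRET substrate was loaded for 2 h at room temperature before fluorescence reading.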

[12] = biological target: 5-hydroxytryptamine receptor 2A (Homo sapiens) (UniProt P28223); test: 5-hydroxytryptamine receptor 2A (HTR2A) small molecule agonists, cell-based qHTS assay (AID 1963587); note: nearly all actives have a fitted effect of over 30% in size
How it was run: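 CHO cells stably expressing human HTR2A, plated 18 h, loaded with calcium dye 1 h at 37 C. Agonist mode: compounds added and intracellular calcium fluorescence recorded kinetically for 2 min at 1 sec intervals.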

[13] = biological target: Muscarinic acetylcholine receptor M1 (Homo sapiens) (UniProt P11229); test: Cholinergic receptor muscarinic 1 (CHRM1) small molecule antagonists, cell-based qHTS assay (AID 1963588); note: nearly all actives have a fitted effect of over 40% in size
How it was run: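 CHRM1-CHO calcium-flux assay, antagonist mode. Cells were seeded 18 h, dye-loaded 1 h at 37 C and given compound for 5 min at RT, then acetylcholine was added at 50nM. FDSS fluorescence was read 3 min; 15 concentrations, three runs.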

[14] = biological target: Muscarinic acetylcholine receptor M1 (Homo sapiens) (UniProt P11229); test: Cholinergic receptor muscarinic 1 (CHRM1) small molecule agonists, cell-based qHTS assay (AID 1963589); note: nearly all actives have a fitted effect of over 35% in size
How it was run: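 CHO cells stably expressing human CHRM1, seeded 18 h at 37 C/5% CO2, dye-loaded 1 h at 37 C, then given compound in agonist mode; intracellular calcium fluorescence read kinetically at 1 s intervals. Fifteen concentrations, three independent runs.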

[15] = cAMP Responsive Elements (CRE) small molecule agonists, cell-based qHTS assay (AID 1963590)
How it was run: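 CRE-bla HEK 293T cells in DMEM with 10% dialyzed FBS, NEAA, pyruvate and 25 mM HEPES were plated 18 h at 37 C/5% CO2, then exposed to compounds in DMSO for 3 h before LiveBLAzer B/G FRET substrate addition.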

[16] = cAMP Responsive Elements (CRE) small molecule antagonists, cell-based qHTS assay (AID 1963591; active = well fitted inhibition curve with a large enough effect in the signal ratio in the repeat runs, not every such curve was filed as active; the % refers to the signal ratio)
How it was run: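 CRE-bla HEK293T cells were plated 18 h at 37 °C/5% CO2, pinned with compound in DMSO, then stimulated with NKH477 at 0.25 uM final for 3 h. LiveBLAzer B/G FRET substrate was added and plates incubated 2 h at room temperature.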

[17] = biological target: Beta-2 adrenergic receptor (Homo sapiens) (UniProt P07550); test: Adrenergic beta2 receptor (ADRB2) small molecule antagonists, cell-based qHTS assay (AID 1963592); note: series mostly up to about 92 µM; nearly all actives have a fitted effect of over 50% in size
How it was run: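 Cells (CHO, stable ADRB2 overexpression) incubated 18-20hr at 37C; compounds added from DMSO; agonist mix (1nM isoproterenol, 100uM IBMX, 25uM Ro-20-1724) added; 0.5hr RT; d2-cAMP and anti-cAMP-cryptate added; 1hr RT; 665/615 nm read.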

[18] = biological target: D(2) dopamine receptor (Homo sapiens) (UniProt P14416); test: Dopamine D2 receptor (DRD2) small molecule agonists, cell-based qHTS assay (AID 1963594); note: nearly all actives have a fitted effect of over 35% in size
How it was run: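 HEK293 cells stably expressing human DRD2, pre-treated with PDE inhibitor Ro20-1724 (0.1 mM final) and compound 10 min at room temperature, then stimulated with NKH477 (200nM […]) for 30 min. cAMP read by HTRF (665/620 nm).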

[19] = biological target: D(2) dopamine receptor (Homo sapiens) (UniProt P14416); test: Dopamine D2 receptor (DRD2) small molecule antagonists, cell-based qHTS assay (AID 1963595; active = well fitted inhibition curve with a large enough effect in the signal ratio in the repeat runs, with a control signal flat; the % refers to the signal ratio)
How it was run: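 Antagonist mode in DRD2-HEK293 cells: after compound addition with 0.1 mM Ro20-1724, cells received quinpirole (12 nM) and NKH477 (200 nM) for 30 min at room temperature; HTRF cAMP read after 1 h detection.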

[20] = biological target: 5-hydroxytryptamine receptor 2A (Homo sapiens) (UniProt P28223); test: 5-hydroxytryptamine receptor 2A (HTR2A) small molecule antagonists, cell-based qHTS assay (AID 1963586); note: nearly all actives have a fitted effect of over 45% in size
How it was run: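 Antagonist-mode intracellular calcium assay: DOI (4 nM) added after 5 min compound pre-incubation at room temperature to dye-loaded HTR2A-CHO cells. Fluorescence followed for 3 min, sampled every second.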

Measured: Potency

Sequence of Muscarinic acetylcholine receptor M1 (Homo sapiens) (P11229 whole entry, looked up): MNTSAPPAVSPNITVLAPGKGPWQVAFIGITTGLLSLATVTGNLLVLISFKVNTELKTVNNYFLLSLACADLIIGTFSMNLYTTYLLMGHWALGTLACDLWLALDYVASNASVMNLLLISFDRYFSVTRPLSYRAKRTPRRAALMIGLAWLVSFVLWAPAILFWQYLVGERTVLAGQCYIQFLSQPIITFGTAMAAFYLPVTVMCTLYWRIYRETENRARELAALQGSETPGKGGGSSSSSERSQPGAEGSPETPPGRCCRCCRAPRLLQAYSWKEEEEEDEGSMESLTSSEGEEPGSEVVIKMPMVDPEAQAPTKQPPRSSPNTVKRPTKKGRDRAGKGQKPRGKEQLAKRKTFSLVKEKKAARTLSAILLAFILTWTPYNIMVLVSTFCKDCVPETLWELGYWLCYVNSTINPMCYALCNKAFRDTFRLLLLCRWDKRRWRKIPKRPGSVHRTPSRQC
Sequence of Gonadotropin-releasing hormone receptor (Homo sapiens) (P30968 whole entry, looked up): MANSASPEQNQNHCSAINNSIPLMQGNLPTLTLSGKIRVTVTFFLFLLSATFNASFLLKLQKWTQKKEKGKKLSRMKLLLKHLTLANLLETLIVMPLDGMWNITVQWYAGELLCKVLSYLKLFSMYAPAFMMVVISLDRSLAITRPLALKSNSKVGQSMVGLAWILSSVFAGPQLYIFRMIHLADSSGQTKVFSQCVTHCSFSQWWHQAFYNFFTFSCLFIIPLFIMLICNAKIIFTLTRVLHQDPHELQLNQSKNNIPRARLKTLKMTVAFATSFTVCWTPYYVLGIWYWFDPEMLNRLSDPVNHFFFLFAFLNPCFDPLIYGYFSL
Sequence of Beta-2 adrenergic receptor (Homo sapiens) (P07550 whole entry, looked up): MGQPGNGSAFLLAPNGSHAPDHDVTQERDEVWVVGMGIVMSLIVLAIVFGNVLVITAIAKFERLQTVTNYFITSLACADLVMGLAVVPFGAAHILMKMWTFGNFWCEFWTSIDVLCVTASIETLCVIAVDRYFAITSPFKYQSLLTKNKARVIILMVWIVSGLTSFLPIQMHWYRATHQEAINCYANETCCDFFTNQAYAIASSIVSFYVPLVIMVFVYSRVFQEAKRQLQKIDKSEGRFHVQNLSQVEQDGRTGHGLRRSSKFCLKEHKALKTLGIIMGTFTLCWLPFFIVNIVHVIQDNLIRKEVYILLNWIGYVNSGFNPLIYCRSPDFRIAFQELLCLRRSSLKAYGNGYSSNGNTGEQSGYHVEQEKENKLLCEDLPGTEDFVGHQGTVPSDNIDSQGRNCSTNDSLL
Sequence of 5-hydroxytryptamine receptor 2A (Homo sapiens) (P28223 whole entry, looked up): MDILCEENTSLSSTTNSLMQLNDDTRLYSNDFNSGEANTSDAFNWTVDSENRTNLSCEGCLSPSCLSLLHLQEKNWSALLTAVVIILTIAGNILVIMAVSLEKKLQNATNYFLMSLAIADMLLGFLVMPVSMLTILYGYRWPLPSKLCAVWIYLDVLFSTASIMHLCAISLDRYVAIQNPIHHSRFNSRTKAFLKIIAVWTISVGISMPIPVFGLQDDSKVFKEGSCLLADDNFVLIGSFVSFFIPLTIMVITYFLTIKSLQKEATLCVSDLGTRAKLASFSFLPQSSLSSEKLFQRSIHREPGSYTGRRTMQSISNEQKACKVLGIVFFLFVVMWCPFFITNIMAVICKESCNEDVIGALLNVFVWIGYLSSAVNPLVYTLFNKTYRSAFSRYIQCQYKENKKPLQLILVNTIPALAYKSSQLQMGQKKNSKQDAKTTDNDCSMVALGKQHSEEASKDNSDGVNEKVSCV
Sequence of D(2) dopamine receptor (Homo sapiens) (P14416 whole entry, looked up): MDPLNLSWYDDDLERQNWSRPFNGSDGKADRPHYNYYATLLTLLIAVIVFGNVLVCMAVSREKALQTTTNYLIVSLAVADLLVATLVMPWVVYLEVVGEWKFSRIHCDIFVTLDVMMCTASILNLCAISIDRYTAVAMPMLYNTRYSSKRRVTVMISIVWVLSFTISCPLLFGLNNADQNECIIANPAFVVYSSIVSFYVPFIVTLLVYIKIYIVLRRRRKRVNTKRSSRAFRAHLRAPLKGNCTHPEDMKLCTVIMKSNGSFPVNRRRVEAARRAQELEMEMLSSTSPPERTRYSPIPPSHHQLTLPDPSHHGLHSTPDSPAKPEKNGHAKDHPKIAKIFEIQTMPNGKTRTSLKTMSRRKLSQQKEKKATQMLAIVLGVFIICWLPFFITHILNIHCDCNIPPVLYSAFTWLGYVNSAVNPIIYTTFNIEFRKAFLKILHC
Sequence of KiSS-1 receptor (Homo sapiens) (Q969F8 whole entry, looked up): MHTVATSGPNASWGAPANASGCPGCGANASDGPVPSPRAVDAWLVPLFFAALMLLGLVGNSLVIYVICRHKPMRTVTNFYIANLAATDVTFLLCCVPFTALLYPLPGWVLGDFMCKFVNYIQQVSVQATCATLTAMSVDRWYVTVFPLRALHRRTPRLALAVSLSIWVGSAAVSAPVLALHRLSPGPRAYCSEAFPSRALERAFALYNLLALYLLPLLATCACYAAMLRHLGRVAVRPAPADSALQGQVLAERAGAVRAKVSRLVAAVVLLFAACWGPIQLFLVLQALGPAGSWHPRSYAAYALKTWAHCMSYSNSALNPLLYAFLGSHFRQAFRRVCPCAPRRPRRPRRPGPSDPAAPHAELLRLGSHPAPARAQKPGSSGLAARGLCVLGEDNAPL

CC(Br)C(=O)O (stereo not drawn)
inactive: [1] | [2] | [3] | [4] | [5] | [6] | [7] | [8] | [9] | [10] | [11] | [12] | [13] | [14] | [15] | [16] | [17] | [18] | [19]

Cc1ccc2cc(C)ccc2c1
inactive: [1] | [2] | [3] | [4] | [5] | [6] | [7] | [8] | [9] | [10] | [11] | [20] | [12] | [14] | [15] | [16] | [17] | [19]

CC(c1ccc(O)cc1)c1ccc(O)cc1
64.3 µM (active) and inactive: [2]
active: [11] 38.2 µM
inactive: [1] | [3] | [4] | [5] | [6] | [7] | [8] | [9] | [10] | [20] | [12] | [14] | [15] | [16] | [17] | [18] | [19]

[O-][Cl+2]([O-])O
inactive: [1] | [2] | [3] | [4] | [5] | [6] | [7] | [8] | [9] | [10] | [11] | [20] | [13] | [14] | [15] | [16] | [17] | [18]

CC(C)(O)C(Cl)(Cl)Cl
inactive: [1] | [2] | [3] | [4] | [5] | [6] | [7] | [8] | [9] | [10] | [11] | [20] | [13] | [14] | [15] | [16] | [17] | [18]

CC1(C)CC(=O)CC(C)(C)N1[O]
inactive: [1] | [2] | [3] | [4] | [5] | [6] | [7] | [8] | [9] | [10] | [11] | [12] | [13] | [14] | [15] | [16] | [17] | [18] | [19]

COS(=O)(=O)OC
inactive: [1] | [2] | [3] | [4] | [5] | [6] | [7] | [8] | [9] | [10] | [11] | [20] | [12] | [14] | [16] | [17] | [18]

CC(=O)[C@H]1CC[C@H]2[C@@H]3CC[C@H]4C[C@](C)(O)CC[C@]4(C)[C@H]3CC[C@]12C
inactive: [1] | [2] | [3] | [4] | [5] | [6] | [7] | [8] | [9] | [10] | [11] | [20] | [12] | [14] | [15] | [16] | [17] | [18] | [19]

Brc1ccc(Oc2ccccc2)cc1
inactive: [1] | [3] | [4] | [5] | [6] | [7] | [8] | [9] | [10] | [11] | [20] | [12] | [14] | [15] | [16] | [17] | [18] | [19]
35.2 µM (active) and inactive: [2]

C=CC(=O)OCCCCCC(C)C
inactive: [1] | [2] | [3] | [4] | [5] | [6] | [7] | [8] | [9] | [10] | [11] | [12] | [13] | [14] | [15] | [16] | [17] | [18] | [19]

ClCCN1CCCC1
inactive: [1] | [2] | [3] | [4] | [5] | [6] | [7] | [8] | [9] | [10] | [11] | [20] | [13] | [14] | [15] | [16] | [17] | [18] | [19]

CC(O)CN(CC(C)O)CC(C)O (stereo not drawn)
inactive: [1] | [2] | [3] | [4] | [5] | [6] | [7] | [8] | [9] | [10] | [11] | [20] | [13] | [14] | [16] | [17] | [18] | [19]

c1ccc2c(c1)sc1ccccc12
inactive: [1] | [2] | [3] | [4] | [5] | [6] | [7] | [8] | [9] | [10] | [11] | [12] | [13] | [14] | [15] | [16] | [17] | [18] | [19]

Cn1cc[n+](C)c1 (tested in a mixture with another compound)
inactive: [1] | [2] | [3] | [4] | [5] | [6] | [7] | [8] | [9] | [10] | [11] | [20] | [12] | [14] | [15] | [16] | [17] | [18] | [19]

Cc1cc(Cl)ccc1OC(C)C(=O)O (stereo not drawn)
inactive: [1] | [2] | [3] | [4] | [5] | [6] | [7] | [8] | [9] | [10] | [11] | [20] | [13] | [14] | [15] | [16] | [17] | [18] | [19]

O=C(CCN1CC1)OCC(CO)(COC(=O)CCN1CC1)COC(=O)CCN1CC1
inactive: [1] | [2] | [3] | [4] | [5] | [6] | [7] | [8] | [9] | [10] | [11] | [20] | [13] | [14] | [15] | [16] | [17] | [18] | [19]
